Residue numbers refer to the chain shown, from its start.
Tests used:
Assay in all cases: protein-binding microarray (PBM); PBM: ~300 nM protein, 6 mM HEPES pH 7.8, 80 mM KCl, 0.5 mM EDTA, 0.5 mM EGTA, 6% glycerol, 35 ng/ul poly-dIdC, 1% milk, 1 h, room temperature; Ap Aiptasia and Nv Nematostella (sea anemones) / Co Capsaspora / Aq Amphimedon (sponge) / Dm Drosophila / Hu human; RHD is the Rel homology domain; high values mean tight binding
Conditions in all cases: dsDNA, one strand shown
GST-Ap-NF-kB RHD = target: T1, GST-Ap-NF-kB RHD (Exaiptasia pallida (Aiptasia), UniProt A0A913YAJ5 2-422)
T1 sequence: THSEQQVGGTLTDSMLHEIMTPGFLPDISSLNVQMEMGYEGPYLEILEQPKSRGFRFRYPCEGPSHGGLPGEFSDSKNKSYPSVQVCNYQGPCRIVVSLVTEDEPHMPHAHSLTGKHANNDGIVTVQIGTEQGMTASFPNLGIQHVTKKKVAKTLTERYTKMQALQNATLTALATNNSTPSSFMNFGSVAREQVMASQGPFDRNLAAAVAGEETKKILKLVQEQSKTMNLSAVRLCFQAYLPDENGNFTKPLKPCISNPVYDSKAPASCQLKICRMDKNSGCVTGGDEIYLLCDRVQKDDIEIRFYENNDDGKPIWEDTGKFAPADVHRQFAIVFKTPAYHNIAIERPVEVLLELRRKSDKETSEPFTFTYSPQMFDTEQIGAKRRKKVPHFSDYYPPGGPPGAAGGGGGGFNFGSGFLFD

[1] = target: T2, GST-Nv-NF-kB (Cys allele) (Nematostella vectensis, UniProt E5G601 2-411)
T2 sequence: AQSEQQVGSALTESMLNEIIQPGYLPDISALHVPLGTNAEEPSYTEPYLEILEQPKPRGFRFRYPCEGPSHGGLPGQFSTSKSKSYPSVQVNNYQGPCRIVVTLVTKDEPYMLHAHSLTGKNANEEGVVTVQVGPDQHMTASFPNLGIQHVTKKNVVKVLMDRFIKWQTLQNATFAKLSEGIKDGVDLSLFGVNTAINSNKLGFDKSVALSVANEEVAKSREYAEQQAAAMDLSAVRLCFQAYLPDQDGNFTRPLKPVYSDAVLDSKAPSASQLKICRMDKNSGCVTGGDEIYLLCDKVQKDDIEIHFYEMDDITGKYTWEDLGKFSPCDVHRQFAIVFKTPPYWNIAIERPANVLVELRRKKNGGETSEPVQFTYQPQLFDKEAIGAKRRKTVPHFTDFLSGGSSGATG

[2] = target: T3, GST-Nv-NF-kB (Ser allele) (Nematostella vectensis, UniProt A7UNT2 2-411)
T3 sequence: T2 sequence with Q21R, C66S, S207N, E215Q, V217A, E225K, A268E, D399E

GST-Co-NF-kB = target: T4, GST-Co-NF-kB (Capsaspora owczarzaki, UniProt F1ARL5 200-546)
T4 sequence: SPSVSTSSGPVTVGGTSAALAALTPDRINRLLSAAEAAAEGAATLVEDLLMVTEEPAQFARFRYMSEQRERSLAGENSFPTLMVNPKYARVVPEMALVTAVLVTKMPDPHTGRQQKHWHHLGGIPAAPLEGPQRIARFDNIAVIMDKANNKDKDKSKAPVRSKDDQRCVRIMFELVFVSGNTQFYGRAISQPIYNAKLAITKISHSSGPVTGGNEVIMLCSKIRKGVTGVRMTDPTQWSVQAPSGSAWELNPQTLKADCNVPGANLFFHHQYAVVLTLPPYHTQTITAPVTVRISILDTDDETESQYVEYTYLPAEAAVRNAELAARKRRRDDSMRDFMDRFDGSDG

GST-Dm-Relish = target: T5, GST-Dm-Relish (Drosophila melanogaster, UniProt Q94527 99-473)
T5 sequence: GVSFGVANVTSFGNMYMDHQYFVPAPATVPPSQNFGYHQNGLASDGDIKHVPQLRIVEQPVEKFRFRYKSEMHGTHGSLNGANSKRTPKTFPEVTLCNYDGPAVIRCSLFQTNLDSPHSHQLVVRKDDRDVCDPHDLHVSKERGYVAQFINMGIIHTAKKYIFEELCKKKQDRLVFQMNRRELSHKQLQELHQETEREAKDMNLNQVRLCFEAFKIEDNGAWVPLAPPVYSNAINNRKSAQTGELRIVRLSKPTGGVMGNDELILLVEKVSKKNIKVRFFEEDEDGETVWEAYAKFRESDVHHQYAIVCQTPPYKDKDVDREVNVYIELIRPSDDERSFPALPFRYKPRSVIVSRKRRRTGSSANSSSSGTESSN

GST-Aq-NF-kB = target: T6, GST-Aq-NF-kB (Amphimedon queenslandica, UniProt A9Y5G7 2-389)
T6 sequence: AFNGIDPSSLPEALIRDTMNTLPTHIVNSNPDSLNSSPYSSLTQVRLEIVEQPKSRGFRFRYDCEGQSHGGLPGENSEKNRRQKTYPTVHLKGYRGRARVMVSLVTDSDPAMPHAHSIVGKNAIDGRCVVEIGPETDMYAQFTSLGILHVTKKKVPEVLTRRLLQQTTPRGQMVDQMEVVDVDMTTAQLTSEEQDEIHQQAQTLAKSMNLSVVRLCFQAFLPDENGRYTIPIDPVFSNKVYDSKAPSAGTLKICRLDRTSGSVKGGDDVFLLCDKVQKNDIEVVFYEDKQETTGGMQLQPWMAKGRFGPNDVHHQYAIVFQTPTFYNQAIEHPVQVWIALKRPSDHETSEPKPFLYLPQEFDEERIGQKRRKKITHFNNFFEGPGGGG

GST-Hu-p50 = GST-Hu-p50 (Homo sapiens, UniProt P19838 7-356)
GST-Hu-p50, sequence (P19838 7-356): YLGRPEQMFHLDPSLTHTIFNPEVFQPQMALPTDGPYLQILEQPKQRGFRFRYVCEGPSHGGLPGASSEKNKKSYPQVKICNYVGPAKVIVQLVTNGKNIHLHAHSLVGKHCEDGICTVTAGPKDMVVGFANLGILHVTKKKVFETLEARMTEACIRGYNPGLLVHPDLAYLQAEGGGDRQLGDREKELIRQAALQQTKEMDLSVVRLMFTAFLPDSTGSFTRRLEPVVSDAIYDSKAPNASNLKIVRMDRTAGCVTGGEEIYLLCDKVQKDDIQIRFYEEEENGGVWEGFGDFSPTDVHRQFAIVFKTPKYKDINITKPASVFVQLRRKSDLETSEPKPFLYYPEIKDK

Row | Sequence | binding signal (GST-Ap-NF-kB RHD) | binding signal [1] | binding signal [2] | binding signal (GST-Co-NF-kB) | binding signal (GST-Dm-Relish) | binding signal (GST-Aq-NF-kB) | binding signal (GST-Hu-p50)
1 | CCGATTAACATCAGGGGACTCCATGATGTTAATCGGGTCTTGATTCGCTTGACGCTGCTG | 6.58 z-score | 4.64 z-score | 4.65 z-score | 1.82 z-score | 7.69 z-score | 4.63 z-score | 4.91 z-score
2 | CCGATTAACATCACCAAATCCCCTGATGTTAATCGGGTCTTGATTCGCTTGACGCTGCTG | 6.97 z-score | 6.55 z-score | 9.44 z-score | 3.02 z-score | 4.48 z-score | 4.54 z-score | 6.6 z-score
3 | CCGATTAACATCAAATACTCCCCTGATGTTAATCGGGTCTTGATTCGCTTGACGCTGCTG | 6.1 z-score | 5.48 z-score | 6.09 z-score | 6.89 z-score | 3.34 z-score | 5.29 z-score | 4.01 z-score
4 | CCGATTAACATCAGGCAGTCCCCTGATGTTAATCGGGTCTTGATTCGCTTGACGCTGCTG | 5.54 z-score | 4.49 z-score | 3.59 z-score | 1.33 z-score | 4.55 z-score | 5.52 z-score | 4.48 z-score
5 | CCGATTAACATCAGGGGCGTTTATGATGTTAATCGGGTCTTGATTCGCTTGACGCTGCTG | 3.36 z-score | 3.44 z-score | 3.2 z-score | 1.35 z-score | 2.1 z-score | 3.54 z-score | 3.71 z-score
6 | CCGATTAACATCAAAGACCCCCCTGATGTTAATCGGGTCTTGATTCGCTTGACGCTGCTG | 6.11 z-score | 4.15 z-score | 4.24 z-score | 3.36 z-score | 7.07 z-score | 5.33 z-score | 4.3 z-score
7 | CCGATTAACATCAGGGGGATAACTGATGTTAATCGGGTCTTGATTCGCTTGACGCTGCTG | 6.6 z-score | 4.96 z-score | 5.96 z-score | 6.99 z-score | 7.19 z-score | 5.34 z-score | 5.17 z-score
8 | CCGATTAACATCAAAATTCCCCTTGATGTTAATCGGGTCTTGATTCGCTTGACGCTGCTG | 10.1 z-score | 12.5 z-score | 14.2 z-score | 7.63 z-score | 9.78 z-score | 9.63 z-score | 8.23 z-score
9 | CCGATTAACATCAAGGAACTCCCTGATGTTAATCGGGTCTTGATTCGCTTGACGCTGCTG | 3.98 z-score | 3.82 z-score | 2.62 z-score | 1.49 z-score | 5.06 z-score | 5.06 z-score | 3.54 z-score
10 | CCGATTAACATCAATCCTCCCCCTGATGTTAATCGGGTCTTGATTCGCTTGACGCTGCTG | 5.52 z-score | 4.44 z-score | 5.85 z-score | 8.24 z-score | 2.9 z-score | 4.98 z-score | 4.83 z-score
11 | CCGATTAACATCACGGTTTTCCCTGATGTTAATCGGGTCTTGATTCGCTTGACGCTGCTG | 3.99 z-score | 5.02 z-score | 6.45 z-score | 4.63 z-score | 4.43 z-score | 5.43 z-score | 3.91 z-score
12 | CCGATTAACATCAACCATTCCCCTGATGTTAATCGGGTCTTGATTCGCTTGACGCTGCTG | 5.66 z-score | 6.61 z-score | 7.06 z-score | 4.68 z-score | 1.96 z-score | 4.45 z-score | 4.88 z-score
13 | CCGATTAACATCAATAATTACCCTGATGTTAATCGGGTCTTGATTCGCTTGACGCTGCTG | 2.91 z-score | 4.26 z-score | 4.81 z-score | 3.12 z-score | 3.09 z-score | 3.72 z-score | 3.55 z-score
14 | CCGATTAACATCAGAAGTGGGAATGATGTTAATCGGGTCTTGATTCGCTTGACGCTGCTG | 2.07 z-score | 2 z-score | 1.53 z-score | 2.78 z-score | 1.15 z-score | 2.35 z-score | 1.13 z-score
15 | CCGATTAACATCAAGGGTATTCCTGATGTTAATCGGGTCTTGATTCGCTTGACGCTGCTG | 5.29 z-score | 5.81 z-score | 4.65 z-score | 1.17 z-score | 7.04 z-score | 5.86 z-score | 4.55 z-score
16 | CCGATTAACATCAGACTTTTCCCTGATGTTAATCGGGTCTTGATTCGCTTGACGCTGCTG | 2.88 z-score | 4.94 z-score | 5.24 z-score | 4.28 z-score | 1.62 z-score | 4.8 z-score | 3.13 z-score
17 | CCGATTAACATCAGGGGCATACCTGATGTTAATCGGGTCTTGATTCGCTTGACGCTGCTG | 3.84 z-score | 4.44 z-score | 1.94 z-score | 1.44 z-score | 3.9 z-score | 6.89 z-score | 2.64 z-score
18 | CCGATTAACATCAGGGGGATATATGATGTTAATCGGGTCTTGATTCGCTTGACGCTGCTG | 6.45 z-score | 5.67 z-score | 6.14 z-score | 6.72 z-score | 4.91 z-score | 5.58 z-score | 5.49 z-score
19 | CCGATTAACATCAGGGGGAGAAATGATGTTAATCGGGTCTTGATTCGCTTGACGCTGCTG | 7.1 z-score | 6.13 z-score | 7.48 z-score | 10.7 z-score | 3.41 z-score | 4.8 z-score | 6.45 z-score
20 | CCGATTAACATCAGGGGGGTGTATGATGTTAATCGGGTCTTGATTCGCTTGACGCTGCTG | 3.69 z-score | 3.97 z-score | 4.14 z-score | 4.29 z-score | 4.17 z-score | 4.24 z-score | 3.91 z-score
21 | CCGATTAACATCAGGGTTCCCCATGATGTTAATCGGGTCTTGATTCGCTTGACGCTGCTG | 6.72 z-score | 5.05 z-score | 5.17 z-score | 5.37 z-score | 7.85 z-score | 4.21 z-score | 3.83 z-score
22 | CCGATTAACATCAGAGGATTCCCTGATGTTAATCGGGTCTTGATTCGCTTGACGCTGCTG | 3.72 z-score | 4.52 z-score | 4.31 z-score | 2.44 z-score | 7.61 z-score | 4.43 z-score | 2.84 z-score
23 | CCGATTAACATCAGGGGGGATTATGATGTTAATCGGGTCTTGATTCGCTTGACGCTGCTG | 8.28 z-score | 6.89 z-score | 7.27 z-score | 7.08 z-score | 6.91 z-score | 6.21 z-score | 6.82 z-score
24 | CCGATTAACATCAGGGGAATTAATGATGTTAATCGGGTCTTGATTCGCTTGACGCTGCTG | 6.97 z-score | 9.44 z-score | 10.2 z-score | 7.92 z-score | 7.21 z-score | 6.31 z-score | 6.52 z-score

Source: paper PMC5700166
